This is an account of results in PubChem BioAssay.

Chain of Fibroblast growth factor 2 (Homo sapiens) (P09038 whole entry, looked up): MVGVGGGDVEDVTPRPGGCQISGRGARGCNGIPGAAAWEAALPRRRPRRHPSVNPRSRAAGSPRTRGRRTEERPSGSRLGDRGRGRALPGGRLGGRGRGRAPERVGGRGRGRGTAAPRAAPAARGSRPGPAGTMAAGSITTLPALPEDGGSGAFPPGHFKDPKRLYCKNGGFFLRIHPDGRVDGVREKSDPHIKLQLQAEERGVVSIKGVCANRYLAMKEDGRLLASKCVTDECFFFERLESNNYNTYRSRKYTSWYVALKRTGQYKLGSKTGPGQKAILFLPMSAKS

The test has as its target Fibroblast growth factor 2 (Homo sapiens) (UniProt P09038). As to the kind of experiment: basic fibroblast growth factor binding to printed compounds – biochemical, small-molecule microarray, 635/667 nm fluorescence, primary screen (AID 1133). The note with it: FGF2, fluorescence 635/667, higher = more signal.
As for `CSCC[C@@H]1NC(=O)CC=C[C@@H](C)COC(=O)[C@H](C)COC1=O`, the composite z-score was 1.95.

For `CC1(C)O[C@H]2O[C@H]([C@H](O)CON=C3[C@H]4CCn5c(=O)n(-c6ccccc6)c(=O)n5[C@H]4[C@H](O)[C@@H]4O[C@H]34)[C@H](O)[C@H]2O1`, the composite z-score amounted to 0.947.

Molecule `COc1cccc([C@H]2Oc3ccc(OC)cc3C(=NO[C@@H](C)c3cc(-c4c(C)cc(C)cc4C)no3)[C@@H]2O)c1` yielded a composite z-score of -2.11.

In turn, `CC(=O)OC[C@H]1O[C@H](C#CCCc2ccccc2)C=C[C@@H]1OC(C)=O` returned a composite z-score of 0.461.

`CC(C)=CCCC(C)=CCON=C1C[C@@H](O)[C@@H](O)[C@@H]2[C@@H]3C(=O)N(C4CCCCC4)C(=O)[C@@H]3CC[C@H]12`: the composite z-score came to 1.25.

Consider `COC(=O)[C@H](C)NC(=O)CCC1CC(OC(=O)NCc2ccc3c(c2)OCO3)CC2(CCCC(COC(=O)NCCc3ccc(Cl)cc3)O2)O1` (stereo partly specified), for which the composite z-score came to 0.742.

Turning to `COC(=O)[C@H](C)NC(=O)CCC1CC(OC(=O)NCCc2ccc(F)cc2)CC2(CCCC(COC(=O)NCC3CCCCC3)O2)O1` (stereo partly specified), the composite z-score came out at 0.572.

Take `CCN1C(=O)[C@H]2[C@H]3[C@H](O)[C@H](O)CC(=NO[C@H](C)c4cn([C@H](CO)Cc5ccccc5)nn4)[C@@H]3CC[C@H]2C1=O`: the composite z-score stood at 0.474.

On to `CCN1C(C)=C(C(=O)OC)[C@@H](c2ccccc2)N2C(=O)[C@](O)(C(=O)OC)CC(C(C)=O)=C12`, for which the composite z-score came out at 0.0171.

In turn, `C=CC[C@@H]1C=C[C@H](ON=C(C)CCN2CCCCc3nc(C)c(C)cc32)[C@@H](CO)O1` came in with a composite z-score of 1.36.

`CC(C)=NOC(C)CN1CCCCc2nc(C)c(C)cc21` (stereo unspecified): the composite z-score was found to be 0.234.

On to `CCOC(=O)[C@H](Cc1ccccc1)NC(=O)CCC1CC(OC(=O)NCCc2ccc(F)cc2)CC2(CCCC(COC(=O)NCCOc3ccccc3)O2)O1` (stereo partly specified), for which the composite z-score came out at 1.24.

Take `Cc1ccc(S(=O)(=O)N[C@@H]2COC(=O)CC=C[C@@H](C)[C@H](NS(=O)(=O)c3ccc(C)cc3)COC(=O)[C@H](C)NC(=O)CC=C[C@H]2C)cc1`: the composite z-score turned out to be 0.499.

Take `CCOC(=O)CCN1C(=O)[C@H]2[C@H]3[C@H](O)[C@H](O)CC(=NOCC(C)C)[C@@H]3CC[C@H]2C1=O`: the composite z-score amounted to 1.14.

Regarding `CC(=O)OC[C@H]1O[C@H](CCON=C(C)CCN2CCCc3nc(C)c(C)cc32)C=C[C@@H]1OC(C)=O`, the composite z-score came to 0.664.

For `Cc1cc2c(nc1C)CCCCN2CC(O)CN1CCCc2nc(-c3ccc(Br)cc3)ccc21` (stereo unspecified), the composite z-score came out at 0.709.

`CC(C)(C)N1C(=O)[C@H]2[C@@H]3C(=CC[C@H]2C1=O)C(=O)[C@H]1O[C@H]1[C@H]3O` showed a composite z-score of -0.17.

Consider `CC(CCN1CCCc2nc(C)c(C)cc21)=NOC[C@@H](C)[C@H](OCc1ccccc1)C(C)C`, for which the composite z-score is -0.165.

Molecule `CON=C(C)CCC(=O)OC[C@H]1O[C@H](C#Cc2ccccc2)C=C[C@@H]1Oc1ccc(C)cc1` gave a composite z-score of 0.344.

In turn, `C[C@@H]1CC[C@@H](C(=O)O)N[C@H]1c1cccc(N2CCOCC2)c1` yielded a composite z-score of 0.652.

For `O=C1C2=CC[C@H]3C(=O)N(C4CCCCC4)C(=O)[C@H]3[C@H]2[C@H](O)[C@@H]2O[C@H]12`, the composite z-score was -0.682.

Regarding `CCOC(=O)[C@H](Cc1ccccc1)NC(=O)CCC1CC(OC(=O)NCCc2ccc(F)cc2)CC2(CCCC(COC(=O)NCc3cccc(C(F)(F)F)c3)O2)O1` (stereo partly specified), the composite z-score worked out at 0.696.

The molecule `O=C1[C@H]2[C@H]3[C@H](O)[C@H](O)CC(=NO[C@@H]4O[C@H](CO)[C@@H](O)[C@H](O)[C@H]4O)[C@H]3CC[C@H]2C(=O)N1C[C@@H]1CCCO1` had a composite z-score of 0.182.

`CC(CCC(=O)OC[C@H]1O[C@H](C#Cc2ccccc2)C=C[C@@H]1Oc1ccc(C)cc1)=NOC[C@@H](C)[C@H](OCc1ccccc1)C(C)C` had a composite z-score of -0.625.

The molecule `C[C@@H]1CC[C@H]2C(=O)OC(Cc3ccccc3)CN2[C@H]1c1ccc(Br)cc1` (stereo partly specified) registered a composite z-score of 0.867.

`COC(=O)CC=C[C@@H](C)[C@@H](C=NOC[C@@H](O)COCc1ccco1)OC` showed a composite z-score of 0.509.

`CCc1cc2c(nc1CC)CCN(CCC(C)=NOC[C@@H](C)[C@H](OCc1ccccc1)C(C)C)C2`: the composite z-score is -1.39.

For `O=C1C2=CC[C@H]3C(=O)N(C[C@@H]4CCCO4)C(=O)[C@H]3[C@H]2[C@H](O)[C@@H]2O[C@H]12`, the composite z-score stood at 0.0043.

`CCOC(=O)CCN1C(=O)[C@H]2[C@H]3[C@H](O)[C@H](O)CC(=NNC(=O)OCC)[C@H]3CC[C@H]2C1=O` returned a composite z-score of 0.406.

For `COc1ccc2c(c1)O[C@@H](c1cccc(C(F)(F)F)c1)[C@H](O)C2=O`, the composite z-score was 0.656.

Consider `COC(=O)CC=C[C@@H](C)[C@@H](C=NOC(C)CN1CCCCc2nc(C)c(C)cc21)NS(=O)(=O)c1ccc(C)cc1` (stereo partly specified), for which the composite z-score turned out to be 0.601.
